High-throughput results from PubChem.
Most compounds without a hit are left out; they make up all but 3.4% or so of the library.
Mcl1-Noxa inh = Mcl-1/Noxa interaction inhibition; Q07820; inhibition, % at 21.7 µM; TR-FRET Mcl-1/Noxa peptide binding, 2 h; 1.5% of 220,000 active;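 active = compounds that cut the protein-peptide binding signal by more than 50% relative to plate controls in a single-dose test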;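 note: His-tagged Mcl-1 with rhodamine Noxa BH3 peptide and terbium anti-His antibody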
Mcl-1 Bim block = disrupts Bim peptide binding to human Mcl-1; Q07820; Bead-based flow cytometry, Bim peptide-Mcl-1 binding; inhibition, % at 10 µM; 0.1% of 190,000 active; AID 1009; in the data active = inhibition above about 40%
14-3-3 Bad inh = disrupts binding of bovine 14-3-3 zeta to phospho-Bad peptide; P63103; TR-FRET 14-3-3zeta/Dy647-pBad peptide displacement, 1 h; inhibition, % at 21.7 µM; 0.71% of 220,000 active; AID 781;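 active = inhibition above about 70%, limit read from the data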
Target sequence (P63103 whole entry, looked up): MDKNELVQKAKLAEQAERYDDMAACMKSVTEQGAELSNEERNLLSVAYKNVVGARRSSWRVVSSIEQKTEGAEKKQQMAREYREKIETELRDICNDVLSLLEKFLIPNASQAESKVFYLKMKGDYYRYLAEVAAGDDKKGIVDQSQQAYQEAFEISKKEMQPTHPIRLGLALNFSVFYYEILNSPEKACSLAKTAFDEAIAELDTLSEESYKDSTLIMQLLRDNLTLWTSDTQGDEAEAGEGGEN
eIF4E 4G PPI = blocks eIF4E binding to eIF4G; 0.37% of 220,000 active; TR-FRET eIF4E-eIF4GI(517-606) binding, 2 h; inhibition, % at 21.7 µM; P63073+Q04637; AID 782
Mcl1 Bid PPI = Mcl-1/Bid interaction inhibition | Q07820 | TR-FRET Mcl-1/Bid-Dy647 peptide binding, 1536-well | inhibition, % at 21.7 µM | 0.97% of 220,000 active | AID 1021;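 active = compounds that cut the binding signal by more than half at the single screening dose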;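 note: His-tagged Mcl-1 with europium anti-His antibody binding Bid BH3 peptide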
NCF1 inh = p47phox (human) inhibition; P14598; p47phox/p22phox peptide binding, fluorescence polarization, 2 h; inhibition, % at 24.7 µM; 0.53% of 220,000 active
Target sequence (P14598 whole entry, looked up): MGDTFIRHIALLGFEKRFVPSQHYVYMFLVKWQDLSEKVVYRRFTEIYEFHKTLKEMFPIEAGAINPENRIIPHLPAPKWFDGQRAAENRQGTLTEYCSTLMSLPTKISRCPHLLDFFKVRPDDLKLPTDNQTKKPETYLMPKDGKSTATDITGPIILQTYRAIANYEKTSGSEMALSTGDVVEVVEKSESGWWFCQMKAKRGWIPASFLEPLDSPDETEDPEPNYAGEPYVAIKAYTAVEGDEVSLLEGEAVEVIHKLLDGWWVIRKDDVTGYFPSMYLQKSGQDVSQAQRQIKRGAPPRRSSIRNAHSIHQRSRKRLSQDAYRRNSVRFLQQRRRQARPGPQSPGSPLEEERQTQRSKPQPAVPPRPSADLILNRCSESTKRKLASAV
Of the large screens only hits and unclear results are named; the others gave an inactive call; [ ] = another dose, or the depositor's remark.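 Rule for the calls, unless noted: active = inhibition above about 30% (limit read from the data); inactive = the rest.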

COCCNC(=O)CSc1cc(=O)n(C)c2cc(Cl)ccc12	none
CN1CCN(Cc2nc3ccccc3c(=O)n2Cc2nc(-c3ccc([N+](=O)[O-])cc3)cs2)CC1	none
Cc1oc2cc(O)ccc2c(=O)c1-c1cnn(-c2ccccc2)c1	none (no result: 14-3-3 Bad inh, eIF4E 4G PPI)
COC(=O)c1cc2c(C)c(C)c3ccccn3c-2c1C(=O)OC	none
COc1ccccc1NC(=O)CN(Cc1ccco1)C(=O)c1cc2ccccc2o1	none
Cc1ccc(S(=O)(=O)N(C)C)cc1NC(=S)N1CCN(Cc2ccc3c(c2)OCO3)CC1	none
Cn1cc(C(=O)N/N=C/c2c(O)ccc3ccccc23)ccc1=O	Mcl1-Noxa inh 58
COc1cc(NS(=O)(=O)c2ccc(NC(=S)NC(=O)c3sc4cc(F)ccc4c3Cl)cc2)nc(OC)n1	Mcl1-Noxa inh 88
CC(=O)Nc1ccc(/C=N/NC(=S)NC(C)C)cc1	Mcl1-Noxa inh 53
Cc1ccc(NC(=O)CN2C(=O)S/C(=C\c3cccn3-c3cccc(C(=O)O)c3)C2=O)cc1C	none
N#C/C(=C\C1=C(N2CCOCC2)C(=C\c2ccc(Cl)cc2)/CC1)C(=O)Nc1ccccc1F	14-3-3 Bad inh 73[fluorescence artefact?], Mcl1 Bid PPI 62
C=CCNC(=O)NC(=O)COC(=O)c1nc2nccc(C)n2n1	none
NNc1nc(N)c2c(n1)-c1ccccc1CC21CCCC1	14-3-3 Bad inh 82[fluorescence artefact?]
O=c1oc2ccccc2n1CCn1c2ccccc2c2nc3ccccc3nc21	Mcl1 Bid PPI 90
COc1ccc(C(c2nnnn2C2CCCC2)N2CCN(c3ccccc3)CC2)cc1 (stereo not given)	none
CCOC(=O)c1c(NS(=O)(=O)c2ccc(Br)cc2)sc2c1CCC2	Mcl1-Noxa inh 51
Cc1cc2nc(/C=C/c3nc4cc(C)c(C)cc4[nH]3)[nH]c2cc1C	Mcl1-Noxa inh 79 (no result: Mcl-1 Bim block)
COc1ccc(C(=O)/C=C/C(=O)N(CC(=O)NCCC(C)C)Cc2cccs2)c(O)c1	Mcl1-Noxa inh 66
CCc1nc2c(c(=O)[nH]1)C1(CCCC1)Cc1ccccc1-2	none
COCC(=O)N(C)c1nnc(-c2ccc([N+](=O)[O-])cc2)s1	NCF1 inh 35
N=c1c(C(=O)NCc2ccco2)cc2c(=O)n3ccccc3nc2n1Cc1ccc(Cl)cc1	none (no result: Mcl1-Noxa inh, 14-3-3 Bad inh, eIF4E 4G PPI, Mcl1 Bid PPI, NCF1 inh)
CCOC(=O)c1cc(C)[nH]c(=S)c1C#N	Mcl1-Noxa inh 72
Cc1cccc(NC2=CC(=O)OC(C)C2)c1 (stereo not given)	14-3-3 Bad inh 81
CN1CCN(C(=S)c2cn(Cc3ccc(Br)cc3)c3ccccc23)CC1	none
Cc1ccc(-n2nnnc2SCc2nc3sc(C)c(C)c3c(=O)[nH]2)cc1	none
Cc1ccc(S(=O)(=O)N(C(=O)c2ccncc2)c2ccc(OC(=O)c3ccncc3)c3ccccc23)cc1	Mcl1-Noxa inh 59.3
COc1c(C)cc(Br)cc1C(=O)Nc1ccc(S(N)(=O)=O)cc1	Mcl-1 Bim block 44
CC(C)c1nc2c(c(=O)c3ccccc3n2C)c(=O)n1CCc1ccccc1	none (no result: Mcl-1 Bim block)
CN1c2cccc3cccc(c23)N(C)C1c1cccs1	none
CC(C)NC(=O)c1ccc(COCC(F)(F)F)cc1	Mcl1 Bid PPI 87
O=C(Nc1nc(-c2ccco2)cs1)c1ccccc1	Mcl1-Noxa inh 53.9
Cc1cc2nc(-c3ccc(SCC(=O)Nc4nccs4)nc3)[nH]c2cc1C	Mcl1-Noxa inh 73
COc1ccc(CNS(=O)(=O)c2ccccc2Br)cc1	none (no result: Mcl-1 Bim block)
CC(=O)Nc1ccc(/C=C2/Sc3ccccc3C2=O)cc1	Mcl1-Noxa inh 72
CCCCN(C)C1=CC2=CC(=C(C#N)C#N)CCC2CC1 (stereo not given)	none (no result: Mcl-1 Bim block)
Cc1nn(-c2ccccc2C(=O)O)c(=O)c2ccccc12	14-3-3 Bad inh 82, Mcl1 Bid PPI 88 (no result: Mcl1-Noxa inh)
COc1ccc(CN(Cc2ccc(C(=O)O)cc2)C(=S)Nc2ccc(C)cc2)cc1OC	none
O=C(Nc1ccc(Br)cc1)C1OCCc2ccccc21 (stereo not given)	none (no result: Mcl-1 Bim block)
CCc1ccc(OCc2nnc(SCCN3CCOCC3)n2C)cc1	14-3-3 Bad inh 85
Cc1cc(Cl)ccc1N=c1ssnc1Cl	eIF4E 4G PPI 48
NC(=O)c1nsc(C(=O)N(CC(=O)NC2CCCC2)c2cnc3ccccc3c2)c1N	none (no result: Mcl-1 Bim block)
CCOc1ccc(NC(=O)C2CCC(CNc3c(N4CCC(C)CC4)c(=O)c3=O)CC2)cc1 (stereo not given)	none (no result: Mcl-1 Bim block)
CC(=O)C1=C(C)NC(SCC(N)=O)=C(C#N)C1CC(C)C (stereo not given)	none
O=C(CN1CCC(NC(=O)c2ccccc2)CC1)NCc1ccccc1F	none (no result: Mcl1-Noxa inh)
COc1cc(/C=N/Nc2ccc(C(=O)O)cc2)ccc1O	Mcl1-Noxa inh 63.4
CSc1ccc(/C=C(/NC(=O)c2ccc(C)cc2)C(=O)Nc2cccc(F)c2)cc1	NCF1 inh 67
Cc1ccc2nc(-c3ccc(NC(=O)CSc4nccc(=O)[nH]4)cc3)sc2c1	none
COCCN=c1scc(-c2ccco2)n1/N=C/c1ccc(O)c(O)c1O	Mcl1-Noxa inh 103, eIF4E 4G PPI 45
N#Cc1ccsc1NC(=O)COc1ccc(-c2nnco2)cc1	Mcl1-Noxa inh 64.6
CC(C)N(C(=S)Nc1cccc(S(=O)(=O)N(C)C)c1)c1ccccc1	none (no result: Mcl-1 Bim block)
Cc1ccc2nc(-c3ccc(NC(=O)CN4C(=O)c5ccccc5C4=O)cc3)sc2c1	none
CCO[C@H]1OC(C(=O)N2CCN(Cc3ccccc3)CC2)=C[C@@H](C)[C@@H]1CCCO	none (no result: NCF1 inh)
Cc1ccc(CSc2nnc(C)c(=O)[nH]2)cc1	NCF1 inh 67.1
Clc1ccc(Cl)c(OCCCCNCc2ccccc2)c1	none
CN(C)CCCOc1cccc(Oc2ccccc2)c1	Mcl1 Bid PPI 52
COc1ccc(NC(=O)c2cc(-c3ccc(C)o3)nc3ccccc23)cc1OC	Mcl1-Noxa inh 64
C=CCn1c(C)cc(C(=O)Cn2ncc(Cl)c(Cl)c2=O)c1C	Mcl1-Noxa inh 86
CC(C)C(=O)Nc1ncc(Cc2ccc(Cl)cc2)s1	none
O=S(=O)(c1ccc(Br)s1)N1CCN(c2ncccn2)CC1	none
Cc1ccc(OCC(O)CN2CCN(c3ccccn3)CC2)c(C)c1 (stereo not given)	Mcl1-Noxa inh 51
Cc1ccc(-c2csc(Nc3ccc(S(N)(=O)=O)cc3)n2)o1	Mcl1-Noxa inh 64
CC(C)CC1NC(=O)N(CC(=O)Nc2ccc3c(c2)CCC3)C1=O (stereo not given)	none
Cc1ccc(N=C2NC(=O)/C(=C\c3ccco3)S2)cc1	none
BrC(=C\c1ccccc1)/C=N/N1CCN(c2ccccc2)CC1	Mcl-1 Bim block 43
C=CCNC(=O)N[C@@H](Cc1ccccc1)C(=O)OC	none (no result: Mcl-1 Bim block)
COc1ccc(/C=N/NC(=O)Nc2cccc3nsnc23)cc1	Mcl1 Bid PPI 53
CC(C)(C)C1CCC(C(=O)OCC(=O)Nc2ccc3[nH]c(=O)[nH]c3c2)CC1 (stereo not given)	Mcl1-Noxa inh 59
Cc1ccc(NC(=O)c2ccc(-n3cccn3)c([N+](=O)[O-])c2)cc1	none
CCN(CC)CCCNC(=S)N(Cc1cccs1)Cc1cc2cc3c(cc2[nH]c1=O)OCCO3	Mcl1-Noxa inh 59
Cn1c(C(C#N)C2=C(Cl)C(=O)N(c3ccccc3)C2=O)nc2ccccc21 (stereo not given)	NCF1 inh 48 (no result: Mcl1-Noxa inh)
